Data taken from PubChem BioAssay AID720519 (National Center for Advancing Translational Sciences (NCATS), 2013).
Results filed as inconclusive are left out. Active and inactive are the calls of the source. The call rests on the fitted dose curve; in most records, active means well fitted activation curve with a large enough effect; inconclusive means small, poorly fitted or top-dose-only effect; inactive means flat fitted curve, though single readings scatter.

Assay: qHTS for Inhibitors of Cell Surface uPA Generation: Confirmatory Assay for Cherry-picked Compounds
Conditions: cell surface uPA activity generation, qHTS confirmation; series mostly up to 115 µM
Summary of the method: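 RAW 264.7 cells at 4000/well, incubated overnight, then treated with compounds. After 24 h at 37 C, viability was read by ATPlite luminescence. An increase in signal indicates blocked uPA-dependent LF entry.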

Potency, inactive:
CCc1ccccc1N(CC(=O)N1CCCC1)S(C)(=O)=O
Fc1ccc(N2CCN(c3nc(CN4CCOCC4)nc4scc(-c5ccccc5)c34)CC2)cc1
Cc1nc2ncccn2c1-c1csc(Nc2ccc(S(N)(=O)=O)cc2)n1
CC(=O)NC(=S)Nc1ccc([N+](=O)[O-])cc1C
Cc1ccc(C(CC(=O)N2CCCC2)c2ccccc2)c(O)c1 (stereo not drawn)
COc1cccc2c1Oc1ncccc1N(C(=O)CCC(=O)NCc1ccc(C)cc1)C2
COc1cc(NS(=O)(=O)c2ccc(NC(=S)NC(=O)COc3ccccc3OC)cc2)nc(OC)n1
O=C(Nn1cnnc1)c1ccc(Cl)cc1
CC1(NC(=O)CSc2nnc(-c3c[nH]c4ccccc34)n2C2CC2)CCS(=O)(=O)C1 (stereo not drawn)
CCCn1nnc(NC(=S)NC(=O)c2ccccc2OC)n1
COC(=O)[C@@]1(Cc2ccc(F)cc2)[C@H]2c3cc(C(=O)N(C)C)n(Cc4c(CO)[nH]cc(C)c4=O)c3C[C@H]2CN1C(=O)c1ccccc1
Cc1cnc(CNC(=O)C2CCC(=O)N(CCc3cccc(F)c3)C2)[nH]1 (stereo not drawn)
COc1ccc([C@H]2CC(=O)C=C(c3ccc(CNC(=O)OC(C)(C)C)cc3)C2)cc1
CC1=NN(C(N)=S)C(=O)C1N=Nc1ccccc1C(=O)O (stereo not drawn)
CC1(c2cccc([N+](=O)[O-])c2)CC(C)(C)N(C(=O)c2ccccc2)c2ccccc21 (stereo not drawn)
O=C(COC(=O)c1cc([N+](=O)[O-])ccc1NCCO)NCc1cccs1
Cc1nc(SCC(=O)NCCN2C(=O)CSC2=O)nc(C)c1C
COc1ccc(-c2cc3nc(C)cc(-c4ccc(OC)cc4)n3n2)cc1
Cc1[nH]c2ccccc2c1C(=O)COC(=O)c1cccc(S(=O)(=O)N2CCCCC2)c1
CCOC(=O)N1CCc2c(sc3nc4n(c(=O)c23)N=C(C)CS4)C1
O=C(CSC1=NS(=O)(=O)c2ccccc2N1)Nc1nccs1
CCC(NC(=S)NCc1ccc(F)cc1)c1ccccc1 (stereo not drawn)
Cc1ccc2nc(Nc3ccc(Cl)cc3)c3nncn3c2c1
